We go through 22 molecules from PubChem BioAssay.

One experiment is described as follows: sensitizers of A549 cells to miR-34 induction, primary screen, imaging, A549 dox-inducible miR-34, nuclei and caspase counts (AID 1347080). Also: test concentration not given here. The note with it: A549 miR-34 inducible, Hoechst nuclei count, 48 h; measured here: total cells with miR-34 induction; stronger effect = lower value.
On to `CCOC(=O)Oc1c(OC)cc(C(=O)O[C@@H]2C[C@@H]3CN4CCc5c([nH]c6cc(OC)ccc56)[C@H]4C[C@@H]3[C@H](C(=O)OC)[C@H]2OC)cc1OC`, for which the cell count was 6440.

Regarding `CCC(NC(C)C)C(O)c1ccc(O)c2[nH]c(=O)ccc12` (centres undefined), the cell count was determined as 11700.

For `CC(C)CC(=O)N[C@H](C(=O)NC(C(=O)NC(CC(C)C)[C@@H](O)CC(=O)N[C@@H](C)C(=O)N[C@@H](CC(C)C)[C@@H](O)CC(=O)O)C(C)C)C(C)C` (some centres undefined), the cell count stood at 12400.

`CC(C)(C)NCC(O)COc1cccc2c1CC(O)C(O)C2` (centres undefined): the cell count was found to be 8980.

With `c1ccc(-c2[nH]ncc2-c2ccnc3ccccc23)nc1`, the cell count turned out to be 4970.

For the molecule `CN1CC[C@]23c4ccccc4N[C@H]1[C@]21CCN(C)[C@H]3Nc2ccccc21`, the cell count came to 9800.

Take `Nc1ncnc2c1c(I)cn2[C@@H]1O[C@H](CO)[C@H](O)C1O` (some centres undefined): the cell count is 1250.

In the case of `CC12CCC3c4ccc(OC(=O)c5ccccc5)cc4CCC3C1CCC2O` (centres undefined), the cell count is 9690.

Regarding `C[C@@H]1C(=O)O[C@H]2CC34[C@H]5C[C@@H](C(C)(C)C)[C@]36[C@@H](OC(=O)[C@@H]6O)O[C@@]4(C(=O)O5)[C@]21O` (some centres undefined), the cell count came to 9000.

Take `COC(=O)[C@@H]1CC(=O)O[C@H](C)C/C=C/C=C/[C@H](O)[C@H](C)C[C@H](CC=O)[C@H](OC2O[C@H](C)[C@@H](OC3C[C@@](C)(O)[C@@H](OC(=O)CC(C)C)[C@H](C)O3)[C@H](N(C)C)[C@H]2O)[C@H]1OC` (some centres undefined): the cell count amounted to 11900.

As to `Oc1cccc(-c2nc(N3CCOCC3)c3sccc3n2)c1`, the cell count was determined as 2340.

With `CC(C)(CO)C(O)C(=O)NCCC(=O)O` (centres undefined), the cell count amounted to 8190.

As for `CCC(C)[C@H]1O[C@]2(CC[C@@H]1C)C[C@@H]1C[C@@H](C/C=C(\C)[C@@H](OC3C[C@H](OC)C(O[C@H]4C[C@H](OC)[C@@H](O)[C@H](C)O4)[C@H](C)O3)[C@@H](C)/C=C/C=C3\CO[C@@H]4[C@H](O)C(C)=C[C@@H](C(=O)O1)[C@]34O)O2` (some centres undefined), the cell count stood at 4770.

In the case of `CNS(=O)(=O)c1ccc(NC(=O)c2ccccc2C(=O)O)cc1` (tested in a mixture with another compound), the cell count stood at 11500.

Consider `CC(C)=CCC/C(C)=C/CC1=C(C)C(=O)c2ccccc2C1=O`, for which the cell count was 6780.

Turning to `CC/C=C\C/C=C\C/C=C\C/C=C\C/C=C\CCCC(=O)OCC`, the cell count was 11500.

In the case of `CC1OC(O[C@H]2/C=C/C=C/C=C/C=C/C=C/C=C/C=C/[C@H](C)[C@@H](O)[C@@H](C)[C@H](C)OC(=O)CC(O)CC(O)CCC(O)C(O)CC(O)CC3(O)C[C@H](O)C(C(=O)O)C(C2)O3)C(O)[C@H](N)C1O` (some centres undefined), the cell count was determined as 10800.

`CCC(=O)O[C@H]1CCC2C3CCc4cc(O)ccc4C3CC[C@@]21C` (some centres undefined): the cell count worked out at 10500.

Take `CC(=O)OCC(=O)[C@@]1(O)CC[C@H]2[C@@H]3CCC4=CC(=O)CC[C@]4(C)C3(F)C(=O)C[C@@]21C` (some centres undefined): the cell count came out at 6080.

For the molecule `CC(C)[N+]1(C)[C@@H]2CC[C@@H]1CC(OC(=O)C(CO)c1ccccc1)C2` (some centres undefined), the cell count came to 9220.

Turning to `Nc1ncnc2c1ncn2C1O[C@H](CO)[C@@H](O)[C@@H]1O` (some centres undefined), the cell count worked out at 7580.

In the case of `CO[C@H]1CC(O[C@@H]2/C(C)=C/C[C@@H]3C[C@@H](C[C@]4(CC[C@H](C)[C@@H](C5CCCCC5)O4)O3)OC(=O)[C@@H]3C=C(C)/C(=N/O)[C@H]4OC/C(=C\C=C\[C@@H]2C)[C@]43O)O[C@@H](C)C1O` (some centres undefined), the cell count turned out to be 9710.

The same experiment, now with this note: A549 miR-34 inducible, Hoechst nuclei count, 48 h; measured here: total cells without miR-34 induction.
As to `CCOC(=O)Oc1c(OC)cc(C(=O)O[C@@H]2C[C@@H]3CN4CCc5c([nH]c6cc(OC)ccc56)[C@H]4C[C@@H]3[C@H](C(=O)OC)[C@H]2OC)cc1OC`, the cell count amounted to 8100.

For `CCC(NC(C)C)C(O)c1ccc(O)c2[nH]c(=O)ccc12` (centres undefined), the cell count was found to be 12900.

For `CC(C)CC(=O)N[C@H](C(=O)NC(C(=O)NC(CC(C)C)[C@@H](O)CC(=O)N[C@@H](C)C(=O)N[C@@H](CC(C)C)[C@@H](O)CC(=O)O)C(C)C)C(C)C` (some centres undefined), the cell count came to 13300.

As to `CC(C)(C)NCC(O)COc1cccc2c1CC(O)C(O)C2` (centres undefined), the cell count was determined as 10100.

With `c1ccc(-c2[nH]ncc2-c2ccnc3ccccc23)nc1`, the cell count was 5570.

For `CN1CC[C@]23c4ccccc4N[C@H]1[C@]21CCN(C)[C@H]3Nc2ccccc21`, the cell count is 10600.

Consider `Nc1ncnc2c1c(I)cn2[C@@H]1O[C@H](CO)[C@H](O)C1O` (some centres undefined), for which the cell count was 1240.

For `CC12CCC3c4ccc(OC(=O)c5ccccc5)cc4CCC3C1CCC2O` (centres undefined), the cell count amounted to 11600.

In the case of `C[C@@H]1C(=O)O[C@H]2CC34[C@H]5C[C@@H](C(C)(C)C)[C@]36[C@@H](OC(=O)[C@@H]6O)O[C@@]4(C(=O)O5)[C@]21O` (some centres undefined), the cell count was 9940.

Regarding `COC(=O)[C@@H]1CC(=O)O[C@H](C)C/C=C/C=C/[C@H](O)[C@H](C)C[C@H](CC=O)[C@H](OC2O[C@H](C)[C@@H](OC3C[C@@](C)(O)[C@@H](OC(=O)CC(C)C)[C@H](C)O3)[C@H](N(C)C)[C@H]2O)[C@H]1OC` (some centres undefined), the cell count is 12600.

For the molecule `Oc1cccc(-c2nc(N3CCOCC3)c3sccc3n2)c1`, the cell count came to 2750.

`CC(C)(CO)C(O)C(=O)NCCC(=O)O` (centres undefined): the cell count was found to be 9770.

Turning to `CCC(C)[C@H]1O[C@]2(CC[C@@H]1C)C[C@@H]1C[C@@H](C/C=C(\C)[C@@H](OC3C[C@H](OC)C(O[C@H]4C[C@H](OC)[C@@H](O)[C@H](C)O4)[C@H](C)O3)[C@@H](C)/C=C/C=C3\CO[C@@H]4[C@H](O)C(C)=C[C@@H](C(=O)O1)[C@]34O)O2` (some centres undefined), the cell count amounted to 4580.

For `CNS(=O)(=O)c1ccc(NC(=O)c2ccccc2C(=O)O)cc1` (tested in a mixture with another compound), the cell count was 12700.

For `CC(C)=CCC/C(C)=C/CC1=C(C)C(=O)c2ccccc2C1=O`, the cell count worked out at 6900.

Turning to `CC/C=C\C/C=C\C/C=C\C/C=C\C/C=C\CCCC(=O)OCC`, the cell count came out at 11400.

For `CC1OC(O[C@H]2/C=C/C=C/C=C/C=C/C=C/C=C/C=C/[C@H](C)[C@@H](O)[C@@H](C)[C@H](C)OC(=O)CC(O)CC(O)CCC(O)C(O)CC(O)CC3(O)C[C@H](O)C(C(=O)O)C(C2)O3)C(O)[C@H](N)C1O` (some centres undefined), the cell count is 11500.

In the case of `CCC(=O)O[C@H]1CCC2C3CCc4cc(O)ccc4C3CC[C@@]21C` (some centres undefined), the cell count was determined as 11500.

In the case of `CC(=O)OCC(=O)[C@@]1(O)CC[C@H]2[C@@H]3CCC4=CC(=O)CC[C@]4(C)C3(F)C(=O)C[C@@]21C` (some centres undefined), the cell count turned out to be 6960.

As for `CC(C)[N+]1(C)[C@@H]2CC[C@@H]1CC(OC(=O)C(CO)c1ccccc1)C2` (some centres undefined), the cell count is 10900.

Consider `Nc1ncnc2c1ncn2C1O[C@H](CO)[C@@H](O)[C@@H]1O` (some centres undefined), for which the cell count was determined as 8920.

Turning to `CO[C@H]1CC(O[C@@H]2/C(C)=C/C[C@@H]3C[C@@H](C[C@]4(CC[C@H](C)[C@@H](C5CCCCC5)O4)O3)OC(=O)[C@@H]3C=C(C)/C(=N/O)[C@H]4OC/C(=C\C=C\[C@@H]2C)[C@]43O)O[C@@H](C)C1O` (some centres undefined), the cell count was 11100.
